# CendR NRP1 mod = modulators of CendR peptide binding to NRP-1, primary screen, biochemical, fluorescence polarization, uHTS. hit rate 0.85% among 360,000. inhibition, % at 25 µM. Neuropilin-1 (Homo sapiens), O14786. FAM-RPARPAR peptide binding to NRP-1;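 active means inhibition or corrected inhibition above about 18%, plus a signal ratio from 0.5 to 1.5, limit read from the data, passing the limit was not always enough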
# eIF4H FP inh = human eIF4H binding inhibitors, primary screen, translation initiation inhibitor project, biochemical, uHTS, fluorescence polarization. eIF4H fluorescence polarization binding assay. AID 2012, 2009. hit rate 0.94% among 290,000. inhibition, % at 35 µM;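 further: calls also rest on retests at 20 µM and on dose response follow-up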
# PABP FP inh = PABP poly(A) RNA binding inhibitors, primary screen, biochemical, fluorescence polarization, uHTS; Polyadenylate-binding protein 1 (Homo sapiens), P11940; inhibition, % at 35 µM; hit rate 1% among 290,000; AID 2014, 2009;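 further: calls also rest on retests at 20 µM and on dose response follow-up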
# PABP1 MLLE inh = inhibitors of PABP1 MLLE–PAM2 peptide binding, primary screen, biochemical, fluorescence polarization, FITC-PAM2, GST-MLLE; inhibition, % at 20 µM; hit rate 0.36% among 360,000; AID 588489, 2011; in the data active means inhibition above about 35%, passing the limit was not always enough;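 further: plate controls were DMSO wells with GST-MLLE for no effect and wells lacking GST-MLLE protein for full effect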
# The depositor's hits bear a star; u = inconclusive; x = not tested or not shown; + = active, no number. In the library only some 2.1% were active in any assay of this set; here they are far more common. Unless noted, how the calls were made is not given here.
SMILES,CendR NRP1 mod,eIF4H FP inh,PABP FP inh,PABP1 MLLE inh
O=C(C1=NN(c2ccccc2)C2C(=O)N(c3cccc(Cl)c3)C(=O)C12)c1ccccc1 (stereo not drawn),135,u,0.3*,7
COc1ccccc1C(=O)Nc1ccnn1C1CCN(Cc2cnn(C)c2C)CC1,10,-4,2,-12
CCOc1ccc(NC(=S)N2CCN(CCN3C(=O)c4cccc5cccc(c45)C3=O)CC2)cc1,-35,-3,8,-127
Cc1cccc(/C=C/C(=O)c2ccc(NC3=NCCCS3)cc2)c1,6,-18,0,-23
O=C(NCc1ccc(F)cc1)c1cc(C2CCCN(C(=O)c3ccc4c(c3)CCO4)C2)on1 (stereo not drawn),-10,x,x,23
CCN(CCC#N)c1ccc(/C=N/Nc2nc(C)cc(=O)[nH]2)c(C)c1,-4,2.2*,63*,0
COc1ccccc1NC(=O)C(C)OC(=O)CCC1CCCCC1 (stereo not drawn),7,-10,-5,4
CNCc1ccccc1Sc1cccc(O)c1,9,0,-6,9
COc1ccccc1C1CC(c2cccs2)=Nc2ccccc2S1 (stereo not drawn),8,3,2,46*
CCn1c2ccccc2c2cc(N)ccc21,-56,72*,56*,-25
O=C1NC(=Nc2ccccc2Cl)S/C1=C\c1cc([N+](=O)[O-])ccc1O,126,66,13*,-89
O=C1CCC(=O)N1CCSC(=S)N1CCSCC1,-2,-1,2,-16
COc1ccc(C2NC(=O)c3ccccc3O2)cc1 (stereo not drawn),23*,9,3,0
COc1ccccc1OCCC(=O)O,-3,+,60*,-4
Cc1nc2cc(OC3(C)CCN(Cc4ccc(OC(F)(F)F)cc4)C3)ccc2s1 (stereo not drawn),-12,x,x,-6
COc1ccc(OC)c(C(=O)NC2CC(C)(C)Cc3c2cnn3-c2ccccc2)c1 (stereo not drawn),0,-12,7,-21
CCCn1c(C)cc(C(=O)COc2ccc(C)nc2[N+](=O)[O-])c1C,0,69*,8.6*,-2
COc1ccc(/C=N/OCc2ccc(Br)cc2)c(OC)c1,2,-12,1,2
O=C(Nc1cccc2ccccc12)N1CCN(c2ccccc2)CC1,-2,0,-8,13
NNc1nc2sc3c(c2c(=O)n1Cc1ccccc1)CCC3,-22,64*,15*,-54
CC1(N2CCOCC2)C(=O)c2ccccc2C1=O,-5,0,3,14
Brc1ccc(Sc2cnc3ccccc3n2)cc1,23*,-3,-4,8
COc1cc(OC)cc(C(=O)NCc2ccc3[nH]c(C)cc3c2)c1,0,2,0,7
C=CCOc1ccc(/C=C/C(=O)OCC(=O)NCC(=O)Nc2c(C)cc(C)cc2C)cc1,6,x,x,-6
CCOC(=O)C1(Cc2ccc(OC)cc2)CCN(S(C)(=O)=O)CC1,0,-10,3,-1
SMILES,CendR NRP1 mod,eIF4H FP inh,PABP FP inh,PABP1 MLLE inh
C=CCOc1cccc(C(=O)N2CCCC(Nc3ccc(F)cc3)C2)c1 (stereo not drawn),-3,-7,2,-1
CC1=C(C(=O)N(C(C)C)C(C)C)CC(CC(=O)NCCN2CCOCC2)C(=O)N1Cc1ccc(F)cc1 (stereo not drawn),1,x,x,-8
O=C(NCCN1CCCCCC1)C1CCCN1S(=O)(=O)c1cccc2nsnc12 (stereo not drawn),-13,8,-2,-10
CC(/C=C/c1ccco1)=N\NC(=O)CNc1cccc(C)c1,14,95*,2.2*,0
Cc1ccccc1NC(=O)C(C)OC(=O)CCC(=O)c1ccccc1 (stereo not drawn),0,x,x,-71
Cc1onc(-c2ccccc2)c1C(=O)N/N=C/c1ccc([N+](=O)[O-])s1,-5,58*,+,12
COCCNC(=O)c1cn(CCOC)c(=O)c2c1c1ccccc1n2C,-4,-4,-14,0
Cc1ccc(C)c(SCC(=O)Nc2cccc(S(=O)(=O)NC3=NCCCCC3)c2)c1,-9,3,14,5
CCCCCC(=O)NNC(=S)NC(=O)c1ccc([N+](=O)[O-])cc1,1,62,4,39*
CC(CNc1ccccc1O)C(=O)O (stereo not drawn),-7,100,5,76*
COc1cc(C(=O)Nc2ccccc2N2CCOCC2)ccc1OCc1c(C)noc1C,27*,7,-6,12
CCOC(=O)/C(C#N)=C/c1cc2ccccc2nc1N1CCOCC1,-21,2,9,-38
